Reference: the supplement of paper PMC8975748
Counter-ions that a name gives are not always drawn.

system: Saccharomyces cerevisiae BY4741 SeMeCo community; assay: z-score of subpopulation abundance vs DMSO median, subpopulation auxotrophic for HLU; higher = larger share of this subpopulation than in DMSO controls; settings: 10 µM; 24 h; SM minimal medium; subpopulation (auxotrophy): HLU
Method: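 Fluorescent four-plasmid SeMeCo (self-establishing metabolically cooperating S. cerevisiae BY4741 community; plasmids pH-mRuby2, pL-mWasabi, pU-eCFP, pM-TagRFP657) was grown 24 h in minimal SM medium with each Selleck FDA-approved drug at 10 µM in 384-well plates. Cells were fixed and imaged by high-content confocal microscopy. For each auxotrophic subpopulation (and the prototroph), a z-score gives the deviation from the DMSO vehicle-control population median.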

SMILES | z-score of subpopulation abundance
C=CCN1C[C@H](C(=O)N(CCCN(C)C)C(=O)NCC)C[C@@H]2c3cccc4[nH]cc(c34)C[C@H]21 [Cabergoline] | -0.08
CNC1CC(N)C(O)C(OC2OC(CO)C(O)C3OC4(OC(C(N)CO)C(O)C(O)C4O)OC23)C1O (stereo not given) [Hygromycin B] | -0.44
CCN1CC2(OC(=O)c3ccccc3NC(C)=O)CCC(OC)C34C1C(CC23)C1(O)CC(OC)C2CC4C1(O)C2OC (stereo not given) [Lappaconitine] | -0.47
C[C@@H]1CC[C@H]2[C@@H](C)C(=O)O[C@@H]3O[C@@]4(C)CC[C@@H]1[C@]32OO4 [Artemisinin] | -0.05
CN(C)[C@@H]1C(=O)C(C(N)=O)=C(O)[C@@]2(O)C(=O)C3=C(O)c4c(O)ccc(Cl)c4[C@@](C)(O)[C@H]3C[C@@H]12 [Chlortetracycline HCl] | -0.5
O=C(O[C@H]1C[C@H]2CC[C@@H](C1)[N+]21CCCC1)C(O)(c1ccccc1)c1ccccc1 [Trospium chloride] | -0.58
CC[C@H]1[C@@H]2C[C@H]3[C@@H]4N(C)c5ccccc5[C@]45C[C@@H]([C@@H]2[C@H]5O)N3[C@@H]1O [Ajmaline] | -0.63
Oc1cccc2cccnc12 [8-Hydroxyquinoline] | -0.85
CC(C)N(CCC(C(N)=O)(c1ccccc1)c1ccccn1)C(C)C (stereo not given) [Disopyramide] | 1.07
CN1c2ccccc2C(NCCCCCCC(=O)O)c2ccc(Cl)cc2S1(=O)=O (stereo not given) [Tianeptine sodium] | -0.23
Cc1cc(O)ccc1Cl [Chlorocresol] | -0.87
CC(=O)O[C@H]1C[C@@H]2CC[C@@H]3[C@H](CC[C@@]4(C)[C@H]3C[C@H]([N+]3(C)CCCCC3)[C@@H]4OC(C)=O)[C@@]2(C)C[C@@H]1[N+]1(C)CCCCC1 [Pancuronium dibromide] | -0.5
CN1[C@@H]2C[C@@H](OC(=O)[C@H](CO)c3ccccc3)C[C@H]1[C@@H]1O[C@@H]12 [Scopolamine HBr] | -1.08
NC(=O)CN1CCCC1=O [Piracetam] | 1.5
CC[C@@H](C(N)=O)N1CCCC1=O [Levetiracetam] | -0.28
COc1ccc2c(c1)[C@]13CCCC[C@@H]1[C@H](C2)N(C)CC3 [Dextromethorphan hydrobromide hydrate] | -0.08
C=CN1CCCC1=O.II [Povidone iodine] | 2.59
CC(C)=CCOc1c2occc2cc2ccc(=O)oc12 [Imperatorin] | 0.14
C[N+]12CCC(CC1)C(OC(=O)C(O)(c1ccccc1)c1ccccc1)C2 (stereo not given) [Clidinium Bromide] | -0.31
CN(C)[C@@H]1C(=O)C(C(N)=O)=C(O)[C@@]2(O)C(=O)C3=C(O)c4c(O)cccc4[C@@](C)(O)[C@H]3[C@H](O)[C@@H]12 [Oxytetracycline (Terramycin)] | 0.16

SMILES | z-score of subpopulation abundance
CN1[C@@H]2CC[C@H]1C[C@@H](OC(=O)C(CO)c1ccccc1)C2 (stereo not given in full) [Atropine sulfate monohydrate] | -0.61
NCC(O)c1ccc(O)cc1 (racemic) [(+,-)-Octopamine HCl] | -0.28
CC1(C)SC2C(N)C(=O)N2C1C(=O)O (stereo not given) [6-Aminopenicillanic acid] | -0.15
COC(=O)C1=CCCN(C)C1 [Arecoline HBr] | 0.06
CCOC(=O)Nc1ccc(NCc2ccc(F)cc2)cc1N [Retigabine 2HCl] | -0.42
CN1[C@@H]2CC[C@H]1C[C@@H](OC(=O)[C@H](CO)c1ccccc1)C2 [Hyoscyamine] | 0.2
CC(NC(C)(C)C)C(=O)c1cccc(Cl)c1 (stereo not given) [Amfebutamone (Bupropion) HCl] | -0.82
CCOC(=O)Nc1ccc(NCc2ccc(F)cc2)cc1N [Retigabine] | 0.77
C[N+](C)(C)CCCCCCCCCC[N+](C)(C)C [Decamethonium Bromide] | 0
O=c1[nH]c2ccccc2n1CCCN1CCC(n2c(=O)[nH]c3cc(Cl)ccc32)CC1 [Domperidone] | 1.05
CC[N+](C)(CC)CCOC(=O)C(O)(c1ccccc1)c1ccccc1 [Methylbenactyzine Bromide] | -0.28
COc1ccc2[nH]cc(CCN)c2c1 [5-Methoxytryptamine] | 0.69
C#C[C@]1(O)C=C[C@H]2[C@@H]3CCC4=CC(=O)CC[C@@H]4[C@H]3CC[C@@]21CC [Gestodene] | 0.11
CN[C@@H]1[C@@H](O)[C@@H](O[C@@H]2[C@@H](O)[C@H](O[C@H]3O[C@H](CN)CC[C@H]3N)[C@@H](N)C[C@H]2N)OC[C@]1(C)O.CN[C@@H]1[C@@H](O)[C@@H](O[C@@H]2[C@@H](O)[C@H](O[C@H]3O[C@H]([C@@H](C)N)CC[C@H]3N)[C@@H](N)C[C@H]2N)OC[C@]1(C)O.CN[C@@H]1[C@@H](O)[C@@H](O[C@@H]2[C@@H](O)[C@H](O[C@H]3O[C@H]([C@@H](C)NC)CC[C@H]3N)[C@@H](N)C[C@H]2N)OC[C@]1(C)O [Gentamicin Sulfate] | -0.42
CN(C)[C@@H]1C(=O)C(C(N)=O)=C(O)[C@@]2(O)C(=O)C3=C(O)c4c(O)cccc4[C@@](C)(O)[C@H]3C[C@@H]12 [Tetracycline HCl] | 0.02
COc1ccc(C(CN(C)C)C2(O)CCCCC2)cc1 (stereo not given) [Venlafaxine] | -0.41
CN(C)C(=O)Oc1cccc([N+](C)(C)C)c1 [Neostigmine Bromide] | 0.32
CN[C@@H]1[C@@H](O)[C@@H](O[C@@H]2[C@@H](O)[C@H](O[C@H]3O[C@H]([C@@H](C)O)[C@@H](O)[C@H](O)[C@H]3N)[C@@H](N)C[C@H]2N)OC[C@]1(C)O [Geneticin (G418 Sulfate)] | 0.77
NCCc1c[nH]c2ccc(O)cc12 [Serotonin HCl] | -0.94
COc1ccc(C=O)cc1 [p-Anisaldehyde] | -0.91
